A selection: hits, their analogues and other compounds. The true share with any hit is near 2.3%.
M1 ag parental = M1 agonist counterscreen hit in parental CHO-K1 cells. hit rate 0.48% among 360,000. Fluo-8 calcium fluorescence; scaled to maximal ATP response, vehicle zero. activation, % at 3 µM; in the data active means activation above about 15%;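 further: untransfected CHO-K1 host cells lacking M1 receptor as counterscreen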
CHRM1 PAM = positive allosteric modulators of human M1 muscarinic receptor. P11229. CHO-K1 hM1, Fluo-8 calcium fluorescence, ACh EC20; 0% = ACh EC20, 100% = maximal ACh. activation, % at 3 µM. hit rate 0.088% among 360,000. AID 588819; in the data active means activation above about 19%, passing the limit was not always enough
Target sequence (P11229 whole entry, looked up): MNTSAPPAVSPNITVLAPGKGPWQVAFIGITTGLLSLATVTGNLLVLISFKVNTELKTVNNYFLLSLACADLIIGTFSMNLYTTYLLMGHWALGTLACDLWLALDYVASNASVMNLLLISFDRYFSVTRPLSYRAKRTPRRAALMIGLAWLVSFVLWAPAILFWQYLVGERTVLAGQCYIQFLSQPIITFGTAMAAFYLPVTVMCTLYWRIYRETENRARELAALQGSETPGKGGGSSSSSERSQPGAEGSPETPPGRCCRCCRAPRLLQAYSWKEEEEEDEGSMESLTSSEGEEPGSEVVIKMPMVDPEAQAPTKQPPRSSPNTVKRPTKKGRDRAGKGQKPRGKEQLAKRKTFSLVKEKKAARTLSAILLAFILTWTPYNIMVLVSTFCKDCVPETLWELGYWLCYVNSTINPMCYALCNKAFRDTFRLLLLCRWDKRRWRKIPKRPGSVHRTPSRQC
M1 ag = human M1 muscarinic receptor agonism; AID 588814; activation, % at 3 µM; P11229; CHO-K1 hM1, Fluo-8 calcium fluorescence, agonist mode; 0% DMSO, 100% acetylcholine EC100; hit rate 0.33% among 360,000;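 active means activation above the run's mean compound activation plus 3 SD, cut at about 16% in these data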;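 further: peak over basal fluorescence ratio within a 140 s kinetic read after compound addition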
M1 PAM parental = M1 PAM counterscreen hit in parental CHO-K1 cells; ATP EC20, Fluo-8 calcium fluorescence; 0% at ATP EC20, 100% at ATP max; activation, % at 3 µM; hit rate 0.02% among 360,000; AID 602247;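 active means activation above the run cutoff, the mean activation of all test compounds plus 3 SD, cut at about 40% in these data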;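 further: peak over basal fluorescence ratio in a 140 s read after ATP addition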
CHO-K1 Ca antag = nonselective inhibitor or artifact in parental CHO-K1 cells; ATP-induced calcium, Fluo-8 fluorescence; inhibition, % at 3 µM; hit rate 0.6% among 360,000;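 active means inhibition above a per-plate cutoff, the plate's mean sample inhibition plus 3 SD, cut at about 24% in these data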
M1 antag = blocks human M1 muscarinic receptor; CHO-K1 hM1, Fluo-8 calcium fluorescence, ACh EC80 antagonist; inhibition, % at 3 µM; hit rate 1.3% among 360,000;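 active means percent inhibition above its own plate's cutoff, namely the mean of that plate's compound wells plus 3 SD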;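 further: peak over basal fluorescence ratio during 140 s after agonist addition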
A number is an active result; i = inactive; nt = no result given.

SMILES	M1 ag parental	CHRM1 PAM	M1 ag	M1 PAM parental	CHO-K1 Ca antag	M1 antag
CC(=O)c1ccc2c3c(cccc13)C(=O)N(c1c(C)nn(C)c1C)C2=O	i	i	i	i	i	i
COC(=O)c1cc(Br)ccc1NC(=O)Nc1ccccc1	i	i	i	i	i	i
N#CC1=C(N)Oc2cc(N)ccc2C1c1ccccc1Cl (stereo not given)	i	i	i	i	i	i
CCOc1cccc(OCCCCN2CCCCC2)c1	i	i	i	i	i	19
CC(Sc1cccc[n+]1[O-])C(=O)NC1CCCCC1C (stereo not given)	i	i	i	i	i	i
O=C(c1ccc(Br)o1)N1CCN(CCc2ccncc2)CC1	i	i	i	i	i	43.6
CCOC(=O)C1CCCN(C(=O)c2cc(COc3ccc(C)nc3)on2)C1 (stereo not given)	i	i	27	i	i	i
CC1CN(C)C(C)CC1OC(=O)C(c1ccccc1)c1ccccc1 (stereo not given)	i	i	i	i	i	97
COc1ccc(Cl)cc1NC(=O)COC(=O)C1COc2ccccc2O1 (stereo not given)	i	i	i	i	i	i
CC(=O)N(CCCCl)C(C#N)c1ccccc1 (stereo not given)	i	i	51.4	i	i	i
O=C(Nc1ccc(S(=O)(=O)Nc2ncccn2)cc1)c1ccco1	i	i	i	i	i	i
CN(Cc1ccccc1)C1=CC(=[N+]2CCCCC2)CC(C)(C)C1	i	i	i	i	i	39
CC1CCN(C(=O)C2CCN(S(=O)(=O)c3ccc(-n4cnnn4)cc3)CC2)CC1	i	i	i	i	i	i
COc1ccc(N=Nc2ccc(O)c3ncccc23)cc1	i	i	i	i	i	i
CSc1ccc(Cn2nnc(C(=O)NCc3ccccc3)c2N)cc1	19	i	34	i	i	i
CCc1ccc(NC(=O)CSc2nc(=O)n3cc(C)ccc3n2)cc1	i	i	i	i	43.0	i
CC(OC(=O)c1ccc(S(=O)(=O)NCc2ccco2)cc1)C(=O)Nc1ccccc1 (stereo not given)	i	i	i	i	i	i
COc1cccc(CN(C)C(=O)c2cccc(S(=O)(=O)N3CCN(c4ccc(F)cc4)CC3)c2)c1OC	i	i	i	i	i	28
O=C(Nc1ccccc1)N1CCCC(c2nc(-c3ccc(F)cc3)no2)C1 (stereo not given)	i	i	i	i	i	i
Cc1ccc(-n2ncc(C#N)c2/N=C/N2CCN(C)CC2)cc1	i	i	i	i	i	i
CCOC(=O)c1c(C)[nH]c(C(=O)CN2C(=O)NC(C)(c3ccc(C)cc3)C2=O)c1C (stereo not given)	18.9	i	21.9	i	i	i
CC(C)C(=O)N1CCCC1(C)C(=O)Nc1ccc(-n2cccc2)cc1 (stereo not given)	i	i	i	i	i	i
CCOc1ccccc1N1CCN(CC(O)COC2CCCc3ccccc32)CC1 (stereo not given)	i	i	i	i	i	48
Cn1ccc2c(-c3ccc(F)cc3)cc3c(c21)C1CCC3C1 (stereo not given)	i	i	i	i	i	i
CCOC(=O)c1c(NC(=O)CN2C(=O)NC3(CCCCC3C)C2=O)sc(C)c1CC (stereo not given)	22.6	i	i	i	i	i
SMILES	M1 ag parental	CHRM1 PAM	M1 ag	M1 PAM parental	CHO-K1 Ca antag	M1 antag
Cc1ccccc1OCC(=O)Nc1ccccc1NC(=O)c1ccco1	i	i	i	i	i	i
O=Cc1c[nH]c2cccc(OCc3ccccc3)c12	i	i	i	i	i	i
COc1ccc(-[n+]2c(C)cc(/C=C3\Sc4ccccc4N3C)cc2C)cc1	21	i	i	i	40	81
COc1cc(Nc2nc3c(N)cc(C(F)(F)F)cc3nc2-c2ccccc2)cc(OC)c1OC	i	i	i	i	i	i
COc1ccc(NC(=S)NCCSc2ccc(Cl)cc2)c(OC)c1	i	i	i	i	23.8	i
COc1ccc(C(=O)CSc2nc3cccnc3n2C)cc1	i	i	i	i	28	i
COc1cc(OC)cc(C(=O)NCC(=O)OCc2cc(=O)oc3cc(OC)ccc23)c1	18	i	i	i	i	i
Cc1c(NC(=O)Nc2cccc(Cl)c2Cl)c(=O)n(-c2ccccc2)n1C	i	i	i	i	i	i
O=C1c2cccc3c(N4CCCCC4)ccc(c23)C(=O)N1c1cccc(O)c1	30	i	36	i	i	32
CCC1CCCCN1CCCNC(=O)CN1C(=O)CSc2ccc(S(=O)(=O)N3CCC(C)CC3)cc21 (stereo not given)	i	i	i	i	i	38.7
COc1ccccc1C(C)NC(=O)CCC(=O)N1CCN(S(=O)(=O)c2ccc(Cl)cc2)CC1 (stereo not given)	i	i	i	i	i	i
CN(Cc1ccc2c(c1)CCCN2C)C(=O)[C@H]1O[C@@H](n2ccc(=O)[nH]c2=O)[C@H](O)[C@@H]1O	i	i	i	i	i	i
Nn1c(COc2ccccc2F)nnc1SCC(=O)NC1CCCCC1	i	i	i	i	i	i
C=CCNC(=S)NNC(=O)c1cccn(Cc2ccc(Cl)cc2)c1=O	i	i	i	i	i	i
COc1cccc(CNC(=O)C2(C)CCCCN2C)c1 (stereo not given)	i	i	i	i	i	i
C=CCN1C(=NC(=O)CCC(=O)O)SC2CS(=O)(=O)CC21 (stereo not given)	i	i	i	i	i	i
COc1ccc(/C=C2\CN(Cc3ccccc3)C/C(=C\c3ccc(OC)cc3)C2=O)cc1	i	i	i	i	i	i
O=[N+]([O-])c1ccc(N2CCN(Cc3ccccc3)CC2)s1	i	i	i	i	i	i
CC(C)NC1CCC(Nc2ccnc3cc(Cl)ccc23)CC1 (stereo not given)	i	i	i	i	i	i
CN1CCCN(C(c2ccccc2)c2ccc(Cl)cc2)CC1 (stereo not given)	i	i	i	i	i	100
O=C(CCl)Nc1cccc2ncccc12	i	i	i	i	i	i
O=[N+]([O-])c1cc(F)cc(F)c1Nc1cc(F)cc(F)c1	i	i	i	i	i	i
O=C(Nc1ccc(Cl)cc1)N(CCCN1CCOCC1)Cc1cccs1	i	i	i	i	i	i
CCOc1ccc(CCNC(=O)COC(=O)c2cccc(S(=O)(=O)N(C)C)c2)cc1OCC	i	i	i	i	44.4	i
Cc1ccc(OCCN2CCN(c3ncnc4sc(C)c(C)c34)CC2)cc1	i	i	i	i	i	17
O=C(c1ccco1)N1CCN(CC2CC3C=CC2C3)CC1 (stereo not given)	i	i	i	i	i	29
CC1(Br)C(Sc2ccccc2[N+](=O)[O-])=Nc2ccccc21 (stereo not given)	i	nt	nt	i	i	nt
CCCCCCCCCCCCCC(=O)NO	i	i	i	i	i	i
CN(C)/C=N/NC(=O)c1ccc(Cl)cc1	i	i	i	i	i	i

Bioassay records from PubChem BioAssay.
